Screening data deposited in PubChem by Bradner/Qi Labs at DFCI.
CBX7 AlphaScr: inhibitors of human CBX7 binding to H3K27me3 peptide. normalised signal (fraction of DMSO) (no concentration beside the values). AlphaScreen His6-CBX7 / biotin-H3K27me3 peptide binding; hits give low values. actives 1.1% (n = 66,000). O95931. AID 1224903; in the data active = normalised signal below about 0.5
Target sequence (O95931 whole entry, looked up): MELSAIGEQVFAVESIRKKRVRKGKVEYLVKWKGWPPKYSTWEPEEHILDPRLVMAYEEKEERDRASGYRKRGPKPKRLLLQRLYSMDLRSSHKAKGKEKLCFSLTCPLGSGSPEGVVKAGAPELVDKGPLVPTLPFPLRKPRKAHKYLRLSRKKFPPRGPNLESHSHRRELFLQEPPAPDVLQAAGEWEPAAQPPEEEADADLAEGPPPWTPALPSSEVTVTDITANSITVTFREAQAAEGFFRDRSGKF
* hit, by the source's call; ! = a repeat was not active. This excerpt belongs to a sample that is enriched for hits.

SMILES | CBX7 AlphaScr
Cc1ccc(NC(=O)CN(C)S(=O)(=O)c2cccc3cccnc23)c(C)c1 | 0.83
Cc1[nH]c2c(Cl)cccc2c(=O)c1CN1CCCCC1 | 1.1
CCN(CC)c1ccc(NC2c3ccccc3C(=O)N2c2ccc(Cl)cn2)c(C)c1 (configuration not stated) | 0.065*
Cc1cc(NC(=O)CSc2nnc(Cc3cc(=O)[nH]c(=O)[nH]3)n2-c2ccc(Cl)cc2)no1 | 1.1
Cc1ccccc1Cc1c(C)nc2c(C(=O)NCCC3=CCCCC3)cnn2c1C | 0.86
CCC(Cc1ccccc1)NC(=O)C1CCN(c2nnc(-n3cccc3)s2)CC1 (configuration not stated) | 0.9
Cc1ccc(-c2noc(CCC(=O)NC(C)CCc3ccccc3)n2)cc1 (configuration not stated) | 1.1
CCc1ccc(S(=O)(=O)Nc2ccc3oc4c(c3c2)CC(C(C)(C)C)CC4)cc1 (configuration not stated) | 0.78
O=C(Nc1nnc(C2CC2)o1)c1ccc(S(=O)(=O)N2CCCCCC2)cc1 | 0.0011*
COc1ccc(CNC(=O)C(=O)NCCCN2CCOCC2)cc1 | 1
c1ccc(-c2csc(Nc3ncccn3)n2)nc1 | 0.0089*
CCOc1ncccc1C(=O)Nc1ccc(Cl)cc1 | 1.1
COc1cc(C)c(S(=O)(=O)NCCc2c(C)[nH]c3ccc(C)cc23)cc1C | 0.38*
N#Cc1nc(COc2ccc(Br)cc2)oc1N1CCN(Cc2ccccc2)CC1 | 0.65
Cc1ccccc1NC(=O)C1c2ccccc2C(=O)N2CCc3ccccc3C12 (configuration not stated) | 0.97
Cc1cccc(N2CCN(C(=O)Cc3ccc(NC4=NC5CS(=O)(=O)CC5S4)cc3)CC2)c1C (configuration not stated) | 0.98
O=C(CN1C(=O)CC(c2ccccc2)Sc2ccccc21)NCc1ccc(F)cc1 (configuration not stated) | 0.98
Cc1c(NC(=O)c2ccccc2F)cccc1-c1nc2ccccc2s1 | 1.1
CCOC(=O)c1cnc2c(OC)cccc2c1NCCCN1CCOCC1 | 0.84
Cc1cc(C)c(NC(=O)c2csc3c2CCC(C)C3)c(C)c1 (configuration not stated) | 1.1
Cc1ccc(-n2c(-c3ccccc3)cc3c2CC(C)(C)CC3=O)cc1Cl | 0.82
Cc1nc2sccn2c1-c1csc(Nc2cccc(O)c2)n1 | 0.27*!
Cc1ccc(-c2nc3ncccn3c2NC2CCCCC2)cc1 | 0.98
COc1ccccc1CN(C)CCc1ccccn1 | 1
Cc1cc(NC(=O)CSc2nc3ccccc3o2)no1 | 0.78
SMILES | CBX7 AlphaScr
O=C1Nc2ccccc2Oc2cc([N+](=O)[O-])cc(Oc3cccc(Cl)c3)c21 | 0.37*
COc1ccc(-c2csc(Nc3ccc(S(N)(=O)=O)cc3)n2)cc1C | 0.55
COc1ccc(OC)c(CN2C(=O)c3ccccc3C2C(=O)NCc2cccnc2)c1 (configuration not stated) | 0.99
CCCn1cc(C2CC(=O)N(c3ccc(Br)cc3)C2=O)c2ccccc21 (configuration not stated) | 1.1
Cc1ccc2c(c1)Oc1cc([N+](=O)[O-])cc(Oc3ccc(Cl)cc3)c1C(=O)N2 | 0.2*
CCC(C)NC(=O)CC(C(=O)N1CCc2ccccc21)n1ccnc1 (configuration not stated) | 1
COc1ccc(-c2nc(-c3ccccc3)c(-c3ccc(F)cc3)[nH]2)c(OC)c1C | 0.48*
Cn1cnc2cc(NCc3ccc(Br)cc3)ccc21 | 0.91
CCn1cnc2cc(NCc3cccc(OC)c3)ccc21 | 0.91
O=C(Nc1cnn(Cc2ccc(F)cc2)c1)c1cnccn1 | 0.99
COc1ccc(NC(=O)c2c(NCc3cccnc3)sc3c2CCCC3)c(OC)c1 | 0.31*
CCC(=O)N1CCc2cc(S(=O)(=O)Nc3ccc(S(=O)(=O)N4CCOCC4)cc3)ccc21 | 1.2
Cc1ccc(-n2ncc3c(NCc4cccnc4)ncnc32)c(C)c1 | 1
Cc1ccc(OCc2nc(C#N)c(N3CCC(Cc4ccccc4)CC3)o2)cc1 | 0.6
O=C(Nc1cc(Cl)cc(Cl)c1)C1CC(=O)N(c2ccc(F)cc2)C1 (configuration not stated) | 0.85
CCCn1cnc2cc(NCc3ccc(OC)c(OC)c3)ccc21 | 0.81
CCOC(=O)c1c(C)n(-c2ccc(C)cc2)c2ccc(OCC(O)CNC(C)c3ccccc3)cc12 (configuration not stated) | 0.76
Cc1nc(N)sc1-c1csc(Nc2ncccn2)n1 | 0.69
CCCn1cnc2cc(NCc3ccccc3Cl)ccc21 | 0.84
CCC1CCCCN1CCCNC(=O)c1ccc(NC2=NC3CS(=O)(=O)CC3S2)cc1 (configuration not stated) | 1
Cc1ccc(C2NC(C(=O)O)Cc3c2[nH]c2ccccc32)cc1 (configuration not stated) | 1
CCN(CC)c1ccc(Nc2nc(-c3c(C)nc4ccccn34)cs2)cc1 | 0.076*
O=C1Nc2ccccc2Oc2cc([N+](=O)[O-])cc(OCCO)c21 | 0.93
COc1ccc(CCNS(=O)(=O)c2ccc3c(c2)n(C)c(=O)c(=O)n3C)cc1OC | 1
CCCCn1cnc2cc(NCc3ccccc3Cl)ccc21 | 0.22*
